Experimental data published in PubChem BioAssay (NCATS).
Results filed as inconclusive are left out. Calls of active or inactive are those of the source. The call rests on the fitted dose curve; in most records, active means well fitted cell-killing curve with a large enough effect; inconclusive means small, poorly fitted or top-dose-only effect, or effect the other way; inactive means flat fitted curve, though single readings scatter.

Columns and labels:
Experiment in all cases: Primary qHTS to identify gynecologic anti-cancer compounds using libraries of approved drugs and bioactive compounds (AID 1345084); further: nearly all actives have a fitted effect of over 55% in size
CAOV3 = details: Gynecologic cancer cell panel viability, ATPlite luminescence, 48 h; series mostly up to 57.5 µM
Outline: (§1)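 Cell viability after 48 h drug treatment, ATPlite luminescence readout; five doses.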

CASKI = details: Gynecologic cancer cell panel viability, ATPlite luminescence, 48 h; series mostly up to 57.5 µM
Outline: as §1

Es-2 = details: Gynecologic cancer cell panel viability, ATPlite luminescence, 48 h; series mostly up to 57.5 µM
Outline: as §1

HeLa = details: Gynecologic cancer cell panel viability, ATPlite luminescence, 48 h; series mostly up to 57.5 µM
Outline: as §1

Hek293T = details: Gynecologic cancer cell panel viability, ATPlite luminescence, 48 h, control line for the selectivity index; series mostly up to 57.5 µM
Outline: as §1

JEG-3 = details: Gynecologic cancer cell panel viability, ATPlite luminescence, 48 h; series mostly up to 57.5 µM
Outline: as §1

OV90 = details: Gynecologic cancer cell panel viability, ATPlite luminescence, 48 h; series mostly up to 57.5 µM
Outline: as §1

PA-1 = details: Gynecologic cancer cell panel viability, ATPlite luminescence, 48 h; series mostly up to 57.5 µM
Outline: as §1

SKOV3 = details: Gynecologic cancer cell panel viability, ATPlite luminescence, 48 h; series mostly up to 57.5 µM
Outline: as §1

Tov-21-G = details: Gynecologic cancer cell panel viability, ATPlite luminescence, 48 h; series mostly up to 57.5 µM
Outline: as §1

Tov112D = details: Gynecologic cancer cell panel viability, ATPlite luminescence, 48 h; series mostly up to 57.5 µM
Outline: as §1

Measured: Potency

CC(C)C1=CCC(C)(O)C(OC2OC(CO)C(O)C(O)C2O)C1 (stereo not given)
inactive: all assays above

NC(=O)c1ccc(OCC2NC(=O)C3CCCN3C2=O)cc1 (stereo not given)
inactive: all assays above

Cc1[nH]cnc1C1CCN(c2nc3cccc4c3n2CCC4=O)CC1
inactive: all assays above

COc1ccc(/C=C/C(=O)O[C@H]2[C@@H]3C=CO[C@@H](O[C@@H]4O[C@H](CO)[C@@H](O)[C@H](O)[C@H]4O)[C@@H]3[C@@]3(CO)O[C@@H]23)cc1O
inactive: all assays above

O=C1CC(c2ccc([N+](=O)[O-])cc2)=NN1c1ccccc1
inactive: all assays above

C[C@H]1CN(C[C@H](Cc2ccccc2)C(=O)NCC(=O)O)CC[C@@]1(C)c1cccc(O)c1
inactive: all assays above

C=C1CCC2C(C)(COC3OC(COC(=O)CC(=O)O)C(O)C(O)C3O)CCCC2(C)C1CCC1=CCOC1=O (stereo not given)
inactive: all assays above

COC(=O)c1cc(CN2CCN(C(=N)N)CC2)cc(C(=O)N2CCN(C(=O)c3ccc(C(=N)N)cc3)CC2)c1
inactive: all assays above

CC1=C2C(=O)C=C(CO)[C@@H]2[C@H]2OC(=O)[C@H](C)[C@@H]2[C@@H](O)C1
inactive: all assays above

CC1CCC2C(C)(C)CC(C)(CO)C2(O)C1C(=O)O (stereo not given)
inactive: all assays above

O=C(/C=C/c1ccc(O)cc1)OC[C@H]1O[C@@H](OC(=O)/C=C/c2ccccc2)[C@H](O)[C@@H](O)[C@@H]1O
inactive: all assays above

Cc1cc(C)cc(NC(=O)Cc2ccc(OC(C)(C)C(=O)O)cc2)c1
inactive: all assays above

CC1(O)CCC2C(C(=O)O)=COC(OC3OC(CO)C(O)C(O)C3OC(=O)/C=C/c3ccc(O)cc3)C21 (stereo not given)
inactive: all assays above

C/C(=C\CCC(C)(O)c1ccc(C)cc1)C(=O)O (stereo not given)
inactive: all assays above

COc1c2c(c(C)c3c1C(=O)OC3)O[C@@]1(C)C[C@@H](O)[C@]34O[C@](OC)(CC[C@]3(C)[C@H]1C2)OC4(C)C
inactive: all assays above
